The results in this text go back to PubChem BioAssay (EPA / NIEHS).

Structures are written as SMILES. Calls of active or inactive are those of the source. Rule for the calls: active = hit-call score of the fitted dose curve at least 0.9, where 1 is the maximum; inactive = score below 0.9.

The nature of one assay: ATG_E_Box_CIS: Attagene CIS-FACTORIAL HepG2 Assay for human Enhancer Box (E-box) (AID 2282936). To be noted: HepG2 E-box cis-reporter transcription, actives raise or lower the signal. The method in brief:
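Measured 24 h post-dosing in HepG2 cells transfected with multiple cis-regulated reporter units, signal being reporter mRNA induction detected by fluorescent RT-PCR with capillary electrophoresis; gain or loss fitted against DMSO.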
In the case of `CC/C=C\CCOC(C)OCC` (configuration not stated), the outcome was inactive.

With `CCCCCCCCCCCCCCCCCC(=O)OCCCCCCCCCCCCCC(C)C`, the result was inactive.

Consider `CC(=N[Si](C)(C)C)O[Si](C)(C)C`, for which the result was inactive.

As for `c1ccc(Cc2ccccc2)cc1`, the result was inactive.

Regarding `Cc1cc(N)n(-c2ccccc2)n1`, the outcome was inactive.

On to `c1ccc(OCCOc2ccccc2)cc1`, for which the result was inactive.

On to `OCCCO`, for which the outcome was inactive.

Regarding `CCCCCC#CC(=O)OC`, the result was inactive.

Take `O=[N+]([O-])c1cc(N(CCO)CCO)ccc1NCCO`: the result was inactive.

For `C=C(C)C(=O)OCCC[Si](OC)(OC)OC`, the outcome was inactive.

Take `c1ccc2scnc2c1`: the outcome was inactive.

Take `CC12CCC(C1)C(C)(C)C2O` (configuration not stated): the result was inactive.

For the molecule `COc1ccc(OC)cc1`, the outcome was inactive.

In the case of `CCCCCCOC(C)=O`, the result was inactive.

As for `CC(CO)c1ccccc1` (configuration not stated), the outcome was inactive.

Turning to `CCCCCCCCCCCCOC(C)=O`, the result was inactive.

As for `CCCCC(CC)COCCO` (configuration not stated), the outcome was inactive.

With `CC(C)CCOC(=O)CC(C)C`, the result was inactive.

For `CCOC(=O)CCCCCCCCC(=O)OCC`, the outcome was inactive.

As to `CCCCCC(=O)O[C@]1(C(C)=O)CC[C@H]2[C@@H]3CCC4=CC(=O)CC[C@]4(C)[C@H]3CC[C@@]21C`, the result was inactive.

Consider `CN(C)c1ccc(C=O)cc1`, for which the outcome was inactive.

For the molecule `CCOCC(C)O` (configuration not stated), the outcome was inactive.

As for `COc1cc(OC)c2ccc(=O)oc2c1`, the result was inactive.

With `[Cl][Dy]([Cl])[Cl]`, the outcome was inactive.

As for `O=C(O)CS`, the result was inactive.

With `CCC(CC)CO`, the outcome was inactive.

For the molecule `CCCCCc1cccc(=O)o1`, the result was inactive.

For `Cc1ccccc1S`, the outcome was inactive.

`CCc1cccc(O)c1`: the result was inactive.

Consider `CCC(C)(CCCC(C)C)OC(C)=O` (configuration not stated), for which the outcome was inactive.

`CCC=C(C)C=O`: the outcome was inactive.

In the case of `NC(=O)c1c(Cl)cccc1Cl`, the result was inactive.

As to `CC(O)CNCC(C)O` (configuration not stated), the result was inactive.

Take `CC(C)Cc1ccc(C(C)C(=O)O)cc1` (configuration not stated): the outcome was inactive.

A further assay in a line: ATG_M_61_CIS: Attagene CIS-FACTORIAL HepG2 Assay for M61 Transcription Factor (Internal Marker) (AID 2282937). To be noted: HepG2 Attagene CIS-FACTORIAL M61 internal marker reporter; actives raise or lower the signal. The method in brief: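 Multiplexed reporter mRNA assay, HepG2 human hepatoma cells, 24 h treatment. Signal: FAM-labelled, HpaI-digested RT-PCR fragments by CE. Fit: bidirectional, baseline DMSO.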
Consider `CC/C=C\CCOC(C)OCC` (configuration not stated), for which the molecule was classed as inactive.

Consider `CCCCCCCCCCCCCCCCCC(=O)OCCCCCCCCCCCCCC(C)C`, for which the call was inactive.

Take `CC(=N[Si](C)(C)C)O[Si](C)(C)C`: the call was inactive.

As to `c1ccc(Cc2ccccc2)cc1`, the molecule was classed as inactive.

For the molecule `Cc1cc(N)n(-c2ccccc2)n1`, the result was inactive.

In the case of `c1ccc(OCCOc2ccccc2)cc1`, the call was inactive.

With `OCCCO`, the outcome was inactive.

Consider `CCCCCC#CC(=O)OC`, for which the molecule was classed as inactive.

For `O=[N+]([O-])c1cc(N(CCO)CCO)ccc1NCCO`, the molecule was called inactive.

Regarding `C=C(C)C(=O)OCCC[Si](OC)(OC)OC`, the outcome was inactive.

With `c1ccc2scnc2c1`, the call was inactive.

Turning to `CC12CCC(C1)C(C)(C)C2O` (configuration not stated), the outcome was inactive.

Consider `COc1ccc(OC)cc1`, for which the outcome was inactive.

On to `CCCCCCOC(C)=O`, for which the molecule was classed as inactive.

`CC(CO)c1ccccc1` (configuration not stated): the molecule was called inactive.

As for `CCCCCCCCCCCCOC(C)=O`, the outcome was inactive.

For the molecule `CCCCC(CC)COCCO` (configuration not stated), the outcome was inactive.

Turning to `CC(C)CCOC(=O)CC(C)C`, the molecule was classed as inactive.

As to `CCOC(=O)CCCCCCCCC(=O)OCC`, the molecule was classed as inactive.

As to `CCCCCC(=O)O[C@]1(C(C)=O)CC[C@H]2[C@@H]3CCC4=CC(=O)CC[C@]4(C)[C@H]3CC[C@@]21C`, the molecule was classed as inactive.

Take `CN(C)c1ccc(C=O)cc1`: the molecule was classed as inactive.

Consider `CCOCC(C)O` (configuration not stated), for which the call was inactive.

`COc1cc(OC)c2ccc(=O)oc2c1`: the result was inactive.

As for `[Cl][Dy]([Cl])[Cl]`, the result was inactive.

Consider `O=C(O)CS`, for which the call was inactive.

For `CCC(CC)CO`, the result was inactive.

As to `CCCCCc1cccc(=O)o1`, the result was inactive.

`Cc1ccccc1S`: the outcome was inactive.

Take `CCc1cccc(O)c1`: the result was inactive.

Take `CCC(C)(CCCC(C)C)OC(C)=O` (configuration not stated): the outcome was inactive.

As to `CCC=C(C)C=O`, the call was inactive.

Regarding `NC(=O)c1c(Cl)cccc1Cl`, the result was inactive.

As to `CC(O)CNCC(C)O` (configuration not stated), the result was inactive.

For the molecule `CC(C)Cc1ccc(C(C)C(=O)O)cc1` (configuration not stated), the result was inactive.

A short description of the next assay: ATG_EGR_CIS: Attagene CIS-FACTORIAL HepG2 Assay for human Early Growth Response 1 (EGR1) (AID 2282938). Conditions: HepG2 Attagene CIS-FACTORIAL EGR reporter mRNA; actives raise or lower the signal. Put shortly:
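Multiplexed cis-reporter system in human hepatoma HepG2 cells, transiently transfected. Cells are dosed for 24 h; reporter transcripts are amplified, fluorescently tagged and sized by capillary electrophoresis, with DMSO as negative control.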
Take `CC/C=C\CCOC(C)OCC` (configuration not stated): the call was inactive.

As to `CCCCCCCCCCCCCCCCCC(=O)OCCCCCCCCCCCCCC(C)C`, the call was inactive.

`CC(=N[Si](C)(C)C)O[Si](C)(C)C`: the molecule was called inactive.

As to `c1ccc(Cc2ccccc2)cc1`, the molecule was classed as inactive.

Regarding `Cc1cc(N)n(-c2ccccc2)n1`, the result was inactive.

Consider `c1ccc(OCCOc2ccccc2)cc1`, for which the call was inactive.

As to `OCCCO`, the molecule was called inactive.

Take `CCCCCC#CC(=O)OC`: the outcome was inactive.

Consider `O=[N+]([O-])c1cc(N(CCO)CCO)ccc1NCCO`, for which the molecule was called inactive.

On to `C=C(C)C(=O)OCCC[Si](OC)(OC)OC`, for which the result was inactive.

Consider `c1ccc2scnc2c1`, for which the result was inactive.

`CC12CCC(C1)C(C)(C)C2O` (configuration not stated): the molecule was called inactive.

In the case of `COc1ccc(OC)cc1`, the molecule was classed as inactive.

For `CCCCCCOC(C)=O`, the call was inactive.

On to `CC(CO)c1ccccc1` (configuration not stated), for which the molecule was called inactive.

Take `CCCCCCCCCCCCOC(C)=O`: the molecule was classed as inactive.

Consider `CCCCC(CC)COCCO` (configuration not stated), for which the outcome was inactive.

For the molecule `CC(C)CCOC(=O)CC(C)C`, the result was inactive.

Consider `CCOC(=O)CCCCCCCCC(=O)OCC`, for which the molecule was called inactive.

With `CCCCCC(=O)O[C@]1(C(C)=O)CC[C@H]2[C@@H]3CCC4=CC(=O)CC[C@]4(C)[C@H]3CC[C@@]21C`, the molecule was classed as inactive.

Consider `CN(C)c1ccc(C=O)cc1`, for which the result was inactive.

Consider `CCOCC(C)O` (configuration not stated), for which the call was inactive.

As for `COc1cc(OC)c2ccc(=O)oc2c1`, the molecule was called inactive.

Take `[Cl][Dy]([Cl])[Cl]`: the molecule was classed as inactive.

`O=C(O)CS`: the molecule was called inactive.

As to `CCC(CC)CO`, the molecule was classed as inactive.

Consider `CCCCCc1cccc(=O)o1`, for which the result was inactive.

On to `Cc1ccccc1S`, for which the outcome was inactive.

Take `CCc1cccc(O)c1`: the outcome was inactive.

Turning to `CCC(C)(CCCC(C)C)OC(C)=O` (configuration not stated), the result was inactive.

As for `CCC=C(C)C=O`, the call was inactive.

For `NC(=O)c1c(Cl)cccc1Cl`, the molecule was classed as inactive.

With `CC(O)CNCC(C)O` (configuration not stated), the molecule was classed as inactive.

Consider `CC(C)Cc1ccc(C(C)C(=O)O)cc1` (configuration not stated), for which the outcome was inactive.
